Measurements reported in PubChem BioAssay (NCI).
Compounds without any hit were thinned out: in the full panel of roughly 79,000, 15% have a hit. The source made the active and inactive calls. No stated cut-off is given here; in the data, active means growth inhibition above about 70%; inactive means the rest.

How the values were obtained:
[1] = NCI Yeast Anticancer Drug Screen. Data for the rad50 strain (AID 155);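 further: 0% = growth of vehicle-only cultures of the same strain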; details: S. cerevisiae rad50 strain growth inhibition; at 50.0 µM; stronger effect = higher value
In short: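 Growth of the mutant yeast was measured after compound exposure and referenced to vehicle-treated cultures.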

[2] = NCI Yeast Anticancer Drug Screen. Data for the mec2-1 strain (AID 157); details: S. cerevisiae mec2-1 strain, at 50.0 µM, stronger effect = higher value
In short: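 Vehicle-treated cultures served as reference for growth inhibition of compound-exposed mec2-1 yeast.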

[3] = NCI Yeast Anticancer Drug Screen. Data for the sgs1 mgt1 strain (AID 161);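 further: 0% = growth of cultures given vehicle only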; details: S. cerevisiae sgs1 mgt1 strain, at 50.0 µM, stronger effect = higher value
In short: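 Test agents were incubated with a DNA-repair-mutant yeast strain. Growth was then read and compared against vehicle-treated controls.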

[4] = NCI Yeast Anticancer Drug Screen. Data for the cln2 rad14 strain (AID 165);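 further: 0% = growth equal to vehicle treated cultures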; details: S. cerevisiae cln2 rad14 strain, at 50.0 µM, stronger effect = higher value
In short: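 Each compound was tested on cln2 rad14 yeast. Inhibition of growth was calculated against vehicle-exposed controls.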

[5] = NCI Yeast Anticancer Drug Screen. Data for the bub3 strain (AID 167); details: S. cerevisiae bub3 mutant strain, at 50.0 µM, stronger effect = higher value
In short: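 Whole-cell yeast assay. The mutant strain was incubated with compounds, and growth inhibition was determined by comparison with vehicle-treated cells.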

[6] = NCI Yeast Anticancer Drug Screen. Data for the mlh1 rad18 strain (AID 175); details: S. cerevisiae mlh1 rad18 strain growth inhibition; at 50.0 µM; stronger effect = higher value
In short: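 Vehicle-treated cultures served as the reference for growth inhibition in a yeast strain carrying DNA damage repair alterations exposed to each compound.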

Measured: growth inhibition

OC(C1=C/C(=C\c2ccncc2)c2ccccc21)c1ccncc1 (stereo unspecified)
active: [1] 84.7% | [2] 86.5% | [3] 96.8% | [5] 86.3% | [6] 93%
inactive: [4] 47.6%

CC(C)/C=C\C(=O)CC(C)C
inactive: [1] -3.65% | [2] 28.8% | [3] 9.35% | [4] 5.9% | [5] 17.4% | [6] 18.6%

O=C1C=CC(=O)c2c(Cl)ccc(O)c21
inactive: [1] -16.9% | [2] -30.6% | [3] -20.4% | [4] 10.1% | [5] -20.2% | [6] -8.7%

Clc1ccc(C(Cl)(c2ccc(Cl)cc2)C(Cl)(Cl)Cl)cc1
inactive: [1] -14.1% | [2] -14.4% | [3] -7.4% | [4] -6.2% | [5] 32.9% | [6] 11.8%

CC/C(=C\c1ccc(NC(C)=O)cc1)c1ccncc1
inactive: [1] -5.6% | [2] -16.6% | [3] 7.2% | [4] -0.85% | [5] -12.8% | [6] -4.6%

COC1OC(CO)C(O)C1O (stereo unspecified)
inactive: [1] -25% | [2] -18.8% | [3] 2.55% | [4] -44.4% | [5] -4.85% | [6] -9.25%

NCCSCCN
inactive: [1] -7.65% | [2] -2.45% | [3] -4.65% | [4] -0.3% | [5] 13.2% | [6] 8.15%

NC(=O)CS
inactive: [1] -14.3% | [2] -17.2% | [3] -21.8% | [4] -11.7% | [5] -14.1% | [6] -22.1%

O=C1c2ccccc2C(=O)C2C1C(c1ccccc1)N(c1ccccc1)C2c1ccccc1 (stereo unspecified)
inactive: [1] -16.4% | [2] -1.55% | [3] -7.1% | [4] 5.75% | [5] 2.65% | [6] -3.1%

C[N+]1(C)N=C([O-])N(CCCCCCN2C(=O)[N+](C)(C)N=C2[O-])C1=O
inactive: [1] 10.3% | [2] -13.1% | [3] 15.1% | [4] 9.55% | [5] 8.65% | [6] 15%

Fc1nc(F)nc(-c2c3ccccc3c3n2CCS3)n1
inactive: [1] 1.65% | [2] 14.1% | [3] 9.1% | [4] 15.3% | [5] 4.7% | [6] 7.2%

Cc1cc(N)ccc1N=Nc1ccc(Sc2ccc(N=Nc3c(S(=O)(=O)O)cc4cc(S(=O)(=O)O)c(N=Nc5ccc([N+](=O)[O-])cc5)c(N)c4c3O)cc2)cc1
inactive: [1] -77% | [2] -27.9% | [3] -32.4% | [4] -95.8% | [5] -65.8% | [6] -27.9%

CCCCCN(C(=O)CCC)c1ccccc1
inactive: [1] 45.8% | [2] 8.5% | [3] 24.5% | [4] 17.7% | [5] 3.2% | [6] 41.8%

CC1(C)OC2OC(C3COS(=O)O3)C(Cl)C2O1 (stereo unspecified)
inactive: [1] -2% | [2] 2.45% | [3] -1.4% | [4] -48.8% | [5] -0.7% | [6] 8.6%

CC(C)NC(=O)CCSCCC(=O)NC(C)C
inactive: [1] 3.6% | [2] -10.7% | [3] -3.75% | [4] -6.8% | [5] -17.9% | [6] 10.1%

O=c1oc2ccc3ccccc3c2cc1-c1c[nH]c2ccccc12
inactive: [1] 10.7% | [2] 10% | [3] 15.2% | [4] 11.6% | [5] 6.05% | [6] 7.05%

COc1cc(/C(C#N)=C/c2ccccn2)c([N+](=O)[O-])cc1OC
inactive: [1] -7.9% | [2] -2% | [3] 6% | [4] -36.6% | [5] 4.5% | [6] -5.9%

CC(C)CC1NC(=O)CCC(NC(=O)C(Cc2ccc(O)cc2)NC(=O)OCc2ccccc2)C(=O)NC(Cc2ccccc2)C(=O)NC(Cc2ccccc2)NC1=O (stereo unspecified)
inactive: [1] -24.9% | [2] -21.6% | [3] -24% | [4] 8.6% | [5] -7.55% | [6] -18%

CN(C)c1ccccc1N(C)C
inactive: [1] 5.5% | [2] -15.4% | [3] -14.9% | [4] -8.2% | [5] -1.35% | [6] -13%

C=CC1CC(NC(=O)OC)C(=O)O1 (stereo unspecified)
inactive: [1] 1.05% | [2] 5.2% | [3] 8.45% | [4] -38.1% | [5] 14.3% | [6] -3.25%

Cc1cc(C)c(C2CC(O)C(CO)O2)cc1C (stereo unspecified)
inactive: [1] -2% | [2] -20.9% | [3] -10.1% | [4] 14.1% | [5] -3.35% | [6] 21.4%

O=Cc1c2c(cc3c1CC1(C3)Cc3cc4c(c(C=O)c3C1)CCCC4)CCCC2
inactive: [1] 5.25% | [2] 11.6% | [3] 4.4% | [4] 25.3% | [5] 17.3% | [6] 25.1%

C=C(CCCC(=C)C(N)=O)C(N)=O
inactive: [1] -14.4% | [2] -14.5% | [3] -12.1% | [4] 2.55% | [5] -0.85% | [6] -27.4%

CC(NC(=O)CNC(=O)CNC(=O)OCc1ccccc1)C(=O)OCc1ccccc1 (stereo unspecified)
inactive: [1] 4.35% | [2] 1.4% | [3] -3.65% | [4] -3.65% | [5] 1.45% | [6] 5.4%

CC(=O)C1=C(C)N2C(=NC3=C(CCc4ccccc43)C2c2ccc(F)cc2)S1 (stereo unspecified)
inactive: [1] -5.6% | [2] -23.9% | [3] -15.4% | [4] 11.3% | [5] -21.8% | [6] -9.8%

O=C(O)CNC(=O)OCc1ccccc1
inactive: [1] -35.9% | [2] -16.4% | [3] -35.5% | [4] -45.8% | [5] 1.55% | [6] -19.4%

Nc1nc2c(ncn2-c2cccc(Cl)c2)c(=O)[nH]1
inactive: [1] -0.9% | [2] 16.5% | [3] 7.55% | [4] -7.5% | [5] 31.5% | [6] 13.8%

O=C(CCC1CCCC1)Oc1ccccc1C(=O)O
inactive: [1] -1.9% | [2] -9.65% | [3] 7.1% | [4] -42.7% | [5] 9.5% | [6] 3.4%

Cc1cc2c(C)nn(Cc3ccccc3Cl)c2c(C#N)c1C
inactive: [1] 32.5% | [2] -1.6% | [3] 43% | [4] 23.9% | [5] 26.9% | [6] 44.4%

O=C(O)Cc1ccc(N2N=C(c3ccccc3)CC2=O)cc1
inactive: [1] 5.3% | [2] -5.05% | [3] -13.6% | [4] 35% | [5] 22.4% | [6] -9.3%

CCCCCc1cc(C(=O)NN)c2ccccc2n1
inactive: [1] -29.7% | [2] -25% | [3] -12.6% | [4] -15.8% | [5] 33.1% | [6] -12.8%

NC(Cc1ccc(B(O)O)cc1)C(=O)O (stereo unspecified)
inactive: [1] -26.1% | [2] -53.6% | [3] -29.5% | [4] -7.4% | [5] 7.75% | [6] -4.05%

O=[N+]([O-])c1ccc(OC(=S)N2CCOCC2)cc1
inactive: [1] -7.05% | [2] 9.3% | [3] -8.3% | [4] 0.15% | [5] -10.2% | [6] -0.65%

CCC(O)C1CCCCN1 (stereo unspecified)
inactive: [1] -20.8% | [2] -7% | [3] -12.2% | [4] -4.05% | [5] -17.5% | [6] -11.2%

FC1(F)SC2CCCCCCCCCCC2C1(F)F (stereo unspecified)
inactive: [1] -42.6% | [2] -15.3% | [3] -20.4% | [4] -18.7% | [5] 29.1% | [6] 2.05%

CCOC(=O)c1[nH]c(C)cc1C
inactive: [1] 2.95% | [2] -15.9% | [3] -7.55% | [4] -18.2% | [5] -22.4% | [6] -0.9%

CCCCCCCCCCCCCCCCCCCCCCCCCC(=O)O
inactive: [1] 30.4% | [2] -20.2% | [3] 32.5% | [4] 4.5% | [5] 23.9% | [6] 4.95%

O=C(CCCC(=O)N/N=C/c1ccc(Cl)cc1)N/N=C\c1ccc(Cl)cc1
inactive: [1] -27.4% | [2] -9.9% | [3] -9.9% | [4] -11.6% | [5] -1.65% | [6] -16.9%

COc1ccc(-c2oc(/C=N/NC(N)=S)c([N+](=O)[O-])c2-c2ccc(OC)c(OC)c2)cc1OC
inactive: [1] 44.6% | [2] 22.8% | [3] 44% | [4] 24.4% | [5] 28.9% | [6] 34.6%

CCCn1c(C)nc2cc(C)cc(N)c21
inactive: [1] 19.2% | [2] 20.4% | [3] 11% | [4] -17.4% | [5] -1.15% | [6] 1.7%

CCC(O)(c1ccccc1)c1ccccc1
inactive: [1] 1.7% | [2] 3.5% | [3] -5.65% | [4] 4.15% | [5] -19.8% | [6] -4.8%
